# Compound activity: PubChem BioAssay, several laboratories
# CHT block: inhibits the human high affinity choline transporter; CHT-expressing cells, membrane potential dye, choline response; active compounds read low; B-score at 10 µM; 0.86% of 310,000 active; AID 488975;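 active = B-score over 3 SD under the library average, and starting fluorescence ratio not unusually high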;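 note: choline stimulus applied at its EC90 after an EC20 pre-addition; B-score computed on integrated fluorescence ratio after choline addition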
# Target sequence (Q9GZV3 whole entry, looked up): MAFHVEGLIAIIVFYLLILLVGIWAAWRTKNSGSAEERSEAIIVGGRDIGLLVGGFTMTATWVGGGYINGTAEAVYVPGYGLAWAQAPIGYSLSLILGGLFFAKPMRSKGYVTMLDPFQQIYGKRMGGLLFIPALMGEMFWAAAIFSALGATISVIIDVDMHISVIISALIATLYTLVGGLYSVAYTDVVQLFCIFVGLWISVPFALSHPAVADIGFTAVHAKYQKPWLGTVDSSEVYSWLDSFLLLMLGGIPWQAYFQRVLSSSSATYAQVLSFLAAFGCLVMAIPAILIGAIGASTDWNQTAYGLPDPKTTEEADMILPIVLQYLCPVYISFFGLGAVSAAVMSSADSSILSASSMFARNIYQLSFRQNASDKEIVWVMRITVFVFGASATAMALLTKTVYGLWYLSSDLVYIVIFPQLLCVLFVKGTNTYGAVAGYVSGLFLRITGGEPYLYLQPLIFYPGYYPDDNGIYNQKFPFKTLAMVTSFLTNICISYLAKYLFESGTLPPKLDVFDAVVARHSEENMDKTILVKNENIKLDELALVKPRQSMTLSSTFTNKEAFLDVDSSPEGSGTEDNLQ
# MIN6 prolif: induces beta-cell replication in MIN6 cells; proliferation, % at 10 µM; AID 2380; MIN6 cells proliferation, ATPlite luminescence, 48 h; cells starved in 0.2% serum; 100% = growth in 10% serum; 0.29% of 330,000 active;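 active = compounds whose signal lies at least 3.5 SD above the mean of all wells on their plate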
# CHT PAM: human CHT allosteric activation; CHT-expressing cells, membrane potential dye, choline EC20; active compounds read high; LV-AA mutant CHT in HEK293 cells; Q9GZV3; B-score at 10 µM; 0.49% of 310,000 active;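 active = initial fluorescence not abnormally high and integrated response B-score, plate-corrected, over 3 SD above library mean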
# TAG inh: reduces triacylglycerol accumulation in H9c2 cells. 0.66% of 230,000 active. Nile Red lipid (TAG) fluorescence; cells loaded with 200 µM oleic acid. inhibition, % at 12.5 µM;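 active = pattern-corrected inhibition of lipid staining of at least 50% with the nuclear-stain viability signal not falling by more than 50%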
# CHT activ conf: confirmation of human choline transporter (CHT) activators; 91% of 2,500 active; shares compounds with CHT PAM; activation, % at 10 µM; CHT-expressing cells, membrane potential dye fluorescence (FDSS); % of choline EC20–EC90 response window; HEK293 expressing CHT LV-AA mutant; choline added at its EC20;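 active = primary screen active, with duplicate mean activation above negative control mean plus 3 SD, cut at about 11% in these data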
# HEK293 MP dye: CHT activator counter-screen hit in parental HEK293 cells. 62% of 2,500 active. shares compounds with CHT PAM. ratio readout change at 10 µM, hits read low. membrane potential dye fluorescence (FDSS); measured after EC20 choline addition;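 active = duplicate-averaged ratio beyond 3 SD from buffer wells, up or down, though filed actives are nearly all decreases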
# A number is an active result; n = inactive; x = no result given. Only some compounds are listed: those with a hit (about 1.7% of all), similar ones and a draw of the others.
SMILES,CHT block,MIN6 prolif,CHT PAM,TAG inh,CHT activ conf,HEK293 MP dye
Cc1nc2ccc(Cc3ccc4nc(C)[nH]c4c3)cc2[nH]1,n,n,7.5,x,59,-54
Cc1cccc(NC(=O)COC(=O)CNC(=O)C2CCCCC2)c1,n,n,n,n,x,x
CN(C(=S)NC(=O)c1ccc(Br)o1)c1ccccc1,n,n,n,x,x,x
O=C(c1ccccn1)N1CCCC(N2CCN(c3cccc(C(F)(F)F)c3)CC2)C1 (centres undefined),n,n,n,x,x,x
CCNc1cc2n(c(=O)n1)CCc1cc(OC)c(OC)cc1-2,n,n,n,x,x,x
COc1ccc(CN(CCC(c2ccccc2)c2ccco2)C(=O)c2ccco2)cc1 (centres undefined),n,n,n,n,x,x
CCOCCCn1c(=NC(C)=O)c(C(=O)OCC)cc2c(=O)n3ccccc3nc21,n,n,n,n,17,-42
CC(=O)c1ccc(NC(=O)CSc2ccc3nnc(-c4ccccn4)n3n2)cc1,n,n,n,n,49,-46
CCC(C)(C)n1nnnc1C(c1ccccc1)N1CCc2ccccc2C1 (centres undefined),n,n,6.3,n,32,n
Cc1nc(NCCN2CCOCC2)c2oc3ccccc3c2n1,n,n,n,n,x,x
Cc1cccc(-c2cc3nc4c(c(N5CCCC(O)C5)n3n2)CCC4)c1 (centres undefined),n,n,n,x,x,x
Nc1nonc1C(=O)NCCNCc1ccccc1OCc1ccccc1F,n,n,6.3,n,16,n
COc1ccc(C(C)=O)cc1CSc1nc2ccccc2c(=O)n1-c1ccccc1C,n,n,n,x,24.6,n
CN(Cc1ccccc1)C(=O)c1[nH]cnc1C(=O)N[C@@H](CCCCNC(=O)OC(C)(C)C)C(=O)OC(C)(C)C,n,n,11,n,20,n
CCC(=O)Nc1cccc(-c2cn3ccccc3n2)c1,n,n,n,x,45,-42
O=C1C=CC(=Nc2ccc(F)cc2)O1,x,x,x,n,x,x
CCCCCCn1c(-c2cccs2)n[nH]c1=S,n,n,n,n,x,x
Cc1cc(C)c(-n2c(O)c(C=NCCN3CCOCC3)c(=O)[nH]c2=O)c(C)c1,n,n,9.84,x,16.5,n
Cc1cc(NC(=O)CCC2CCCCC2)no1,n,n,n,n,x,x
Cc1cc2c3c(ccc(C)c3n1)N=CN2c1ccccc1,n,n,n,n,49,-60
CC(C)C[C@@H](COc1ccccc1)N1CCN(Cc2ccccc2)CCC1=O,n,n,6.3,x,16,n
O=C(Cc1cccs1)N(Cc1ccco1)C1(C(=O)NC2CCCC2)CCCCC1,n,n,10,n,41,n
O=C(NCC(c1ccco1)N1CCc2ccccc21)c1ccccc1Cl (centres undefined),n,n,9.36,n,29.2,n
CC(NC(=O)COC(=O)c1ccc[nH]c1=O)c1ccccc1 (centres undefined),x,n,x,n,x,x
CCOc1ccc(Cc2c(Cl)nc(SC)nc2N(C)C)cc1,n,n,6.39,x,27.6,n
SMILES,CHT block,MIN6 prolif,CHT PAM,TAG inh,CHT activ conf,HEK293 MP dye
CCN1C(=NCc2cccc(Cl)c2)N[C@@H](c2cccc(F)c2)C(C(=O)OC)=C1C,n,n,n,n,n,n
CCOC(=O)Cn1c(C)cc(=O)c2cccc(C)c21,n,n,n,x,52.9,-73.6
COc1ccc(NC(=O)CN(C)CC(=O)Nc2sc3c(c2C#N)CCC3)cc1,x,n,x,n,x,x
CCOC(=O)c1c(NC(=O)CSc2nc3ccccc3o2)sc(C(C)=O)c1C,n,n,9.07,n,11.8,n
COc1ccc(-c2cn3ccccc3n2)cc1OC,n,n,n,x,21,-38
Cc1ccc(S(=O)(=O)N(C)C)cc1NC(=S)NC(=O)C12CC3CC(CC(C3)C1)C2,n,n,n,x,n,n
CCC(=O)N1c2ccccc2NC2=C(C(=O)CC(C)(C)C2)C1c1ccc(O)c(OC)c1 (centres undefined),n,n,n,x,x,x
CC(=O)c1ccc(NC(=O)Nc2ccncc2)cc1,n,n,n,n,34,-38
CC[C@@H](C)[C@H](CN[C@H](CNC)C(C)C)NC[C@@H](C)c1ccc(CC(C)C)cc1,n,n,n,127,n,n
Oc1cccc(C=NNc2ccccn2)c1,x,x,x,n,x,x
COc1ccc(C(C)(O)c2nc(-c3ccccc3OC)cs2)cc1 (centres undefined),x,x,x,n,x,x
Cc1ccc(C(=O)c2c3ccc([N+](=O)[O-])cc3[n+]([O-])n2CCCN)cc1,n,n,6.5,n,34,-40
CCCCN(CCCNC(=O)C1CCN(C(=O)c2cc3sccc3n2C)CC1)Cc1ccccc1,n,n,10.3,x,60.2,-29.5
CCCN(CC(=O)Nc1ccccc1C)C(=O)c1cccc(S(=O)(=O)N2CCc3ccccc3C2)c1,n,n,6.9,n,n,n
Cc1ccn2cc(-c3cccc([N+](=O)[O-])c3)nc2c1,n,n,n,n,39,-46
Cc1cccn2c(=O)c(C=O)c(Cl)nc12,n,n,6.6,n,42,-31
C=CC[C@H](CC(=O)N(CCO)Cc1ccccc1)C(=O)N[C@H](COC(=O)[C@@H](CC=C)CC(=O)OC(C)(C)C)c1ccccc1,x,n,x,n,x,x
CC(C)NS(=O)(=O)c1ccc(NC(=O)CCc2ccccc2)cc1,n,n,n,x,x,x
CCCCCCCCCCC[N+](C)(C)CC/C=C1/c2ccccc2Sc2ccc(Cl)cc21,n,n,n,x,x,x
O=C(NC1CCCC1)C1CCN(c2cnccn2)CC1,n,n,n,n,x,x
NNC(=O)c1ccc(COCC(F)(F)F)cc1,n,n,n,n,n,n
O=C(OCC(=O)N1CCc2ccccc21)[C@@H]1CC(O)CN1S(=O)(=O)c1ccccc1[N+](=O)[O-] (some centres undefined),x,n,x,n,x,x
COc1cc(-c2nnc(-c3cccnc3)o2)cc(OC)c1OC,n,n,n,x,x,x
O=C1CCN(Cc2ccccc2)CCN1[C@H](COc1ccccc1)Cc1ccccc1,n,n,6.7,n,24,n
COc1ccc(S(=O)(=O)N2c3ccccc3OCC2C)cc1 (centres undefined),n,n,7.1,x,32,n
SMILES,CHT block,MIN6 prolif,CHT PAM,TAG inh,CHT activ conf,HEK293 MP dye
CCCC(C(=O)NC1CCCCC1)N(Cc1ccco1)C(=O)CNS(=O)(=O)c1ccccc1 (centres undefined),n,n,8.4,n,33,n
Cc1ccc(/C=N/NC(=O)c2cc(-c3ccncc3)nc3ccccc23)o1,x,n,x,n,x,x
O=C(O)CN1C(=O)/C(=C\c2ccccc2OCc2ccccc2)SC1=S,x,x,x,n,x,x
Nc1c(C(=O)NCc2ccc3c(c2)OCO3)c2nc3ccccc3nc2n1CCCN1CCOCC1,n,n,7.4,x,12,n
CCOC(=O)c1sc2nc(SCC#N)n(CCCN3CCCC3=O)c(=O)c2c1C,n,n,n,x,21.3,n
COc1cc2cc[n+](Cc3ccc([N+](=O)[O-])cc3)cc2cc1OC,n,n,7.1,x,71,-79
COc1ccc(C(C)=O)cc1CSc1nnc2c(Cl)cc(Cl)cn12,n,n,9.57,x,84.5,-88.8
